Compound activity: PubChem BioAssay, National Center for Advancing Translational Sciences (NCATS)
FMDV inh: High Throughput Screening for Foot and Mouth Disease Virus Antivirals; 410,000 tested, 1.2% active; AID 1159524, 2015; Potency, µM (series often up to 57.9 µM), inactives show at the highest dose activity change, negative = inhibition, usual class: inhibitors; FMDV antiviral cell-based qHTS; calls by dose curve; tested in HEK293T cells; further: read-out not given here; potency means the concentration at half of the fitted maximal effect; on the % scale 0 is the no-effect control and ±100 the full control effect; nearly all actives have a fitted effect of over 45% in size
HCMV inh: qHTS Assay for inhibitors of the human cytomegalovirus (HCMV); HFF cells, HCMV-luciferase reporter, 72 h; active compounds read low; activity change, negative = inhibition, % at 57.5 µM; 410,000 tested, 4.5% active; AID 1259415, 2018; in the data active means activity change below about -60%; inconclusive means no clear call, values can overlap the other calls; inactive means above about -39%; further: on the % scale 0 is the no-effect control and ±100 the full control effect
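After 16 h attachment at 37C, HFF cells received test compound and HCMV-luciferase (1 PFU/cell); reporter luminescence read 72 h later, data normalized against buffer-only and known inhibitor Salinomycin.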
LASV entry inh: qHTS for Inhibitors of binding or entry into cells for Lassa Virus; Lassa virus pseudotype entry inhibition, cell reporter; Potency, µM (highest dose often 37.9 µM), inactives show at the highest dose activity change, negative = inhibition, usual class: inhibitors; 300,000 tested, 1.2% active; AID 540256, 2011; calls by dose curve; tested in HEK293 cells; further: potency means the concentration at half of the fitted maximal effect; on the % scale 0 is the no-effect control and ±100 the full control effect; nearly all actives have a fitted effect of over 50% in size
SARS PLpro yeast: qHTS of Yeast-based Assay for SARS-CoV PLP; S. cerevisiae expressing SARS-CoV PLpro, growth rescue; Potency, µM (top dose mostly 32.9 µM), for the others: at the top dose activity, positive = growth rescue, actives largely listed as activators; 330,000 tested, 0.19% active; AID 485353, 2010; calls by dose curve; further: potency means the concentration at half of the fitted maximal effect; 0% is about no effect; nearly all actives have a fitted effect of over 55% in size
MARV entry inh: qHTS for inhibitors of binding or entry into cells for Marburg Virus; Marburg virus pseudotyped entry inhibition, cell reporter; Potency, µM (top dose mostly 37.8 µM), for inactives: at the top dose activity change, negative = inhibition, most hits filed as inhibitors; 300,000 tested, 1.8% active; AID 540276, 2011; calls by dose curve; tested in HEK293 cells; further: potency means the concentration at half of the fitted maximal effect; on the % scale 0 is the no-effect control and ±100 the full control effect
HCV inhibitor: qHTS Assay for Inhibitors of Hepatitis C Virus (HCV) | 340,000 tested, 3.4% active | Huh7.5.1 HCVcc-Cre infection, luciferase reporter, 44 h | Potency, µM (highest dose often 41.8 µM), inactives show top-dose activity change, negative = inhibition, hits mostly inhibitors; active means well fitted inhibition curve with a large enough effect; inconclusive means small, poorly fitted or top-dose-only effect, or another doubt; inactive means no such curve, though single readings can be large or run the other way; further: potency means the concentration at half of the fitted maximal effect; on the % scale 0 is the no-effect control and ±100 the full control effect
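HCVcc-Cre virus at an moi near 0.5 was added right after compound to cells cultured 4 h from seeding (1,000 cells/well). Luciferase activity was determined 44 h later, 15 min after substrate addition at RT.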
Numbers without * were called inactive; ? = inconclusive; / = no result shown; [ ] = another dose, or the depositor's remark. Only some compounds are listed: those with a hit (about 8% of all), similar ones and a draw of the others.

SMILES	FMDV inh	HCMV inh	LASV entry inh	SARS PLpro yeast	MARV entry inh	HCV inhibitor
Cn1c(N2CCOCC2)c(/C=N/O)c2ccccc21	-22%	-10	-22%	0%	23%[46.1 µM]	7%
CCOc1ccc(C(=O)C[n+]2cccc3cc(C)ccc32)cc1	-14%	-81*	?	-4%	7.1µM*	?
Cc1ccc(C(=O)NCCc2nnc3n2CCN(Cc2ccnc4ccccc24)CC3)c(C)c1	-7%	/	/	/	/	/
O=C(NN1CCN(Cc2ccccc2Cl)CC1)c1ccc(Cl)cc1	?	-61*	13%	?	-33%	4%
CSc1ccc(S(=O)(=O)Nc2ccc3c(c2)NC(=O)CC3)cc1	0%	-11	-13%	-3%	-26%[46.1 µM]	-25%
COc1cccc([C@H]2/C(=C(\O)c3ccc(C)cc3)C(=O)C(=O)N2Cc2ccco2)c1	/	/	/	/	21%[46.1 µM]	/
C[C@@H]1CN([C@@H](C)CO)C(=O)c2cc(NS(=O)(=O)c3ccc(F)cc3)ccc2O[C@@H](C)CCCCO[C@H]1CN(C)C(=O)NC1CCCCC1	-24%	-86*	/	/	/	/
COc1ccc(NC(=O)c2nc(SC)ncc2Cl)cc1	24%	0	/	-1%	/	-4%
Cn1cc(-c2cc3cnc(Nc4ccc5c(c4)OCO5)cc3n2C)cn1	/	-7	/	/	/	/
Cc1ccc2nc(N/N=C\c3ccc([N+](=O)[O-])o3)nc(-c3ccccc3)c2c1	-29%	?	?	-11%	10µM*	?
CC(=O)Nc1ccc(NC(=O)C(C)OC(=O)C2(c3ccc(F)cc3)CCCC2)cc1 (centres undefined)	25µM*	-29	/	2%	/	?
CCN(c1ccccc1)S(=O)(=O)c1ccc(NC(=O)c2nc(SC)ncc2Cl)cc1	-25%	-86*	?	/	?	/
CC(OC(=O)c1ccc(Cl)c(S(N)(=O)=O)c1)C(=O)NCC1CCCCC1 (centres undefined)	3%	-87*	/	-4%	/	?
COC(=O)C1CCN(Cc2ccc3c(c2)CN(C(=O)c2ccc(-n4cnnn4)cc2)CCO3)CC1	2%	/	/	/	/	/
COc1cccc(C(C)(O)c2nc(-c3cccc(C(C)C)c3)cs2)c1 (centres undefined)	-27%	-20	/	/	/	/
Cc1ccc(C)c(N2CCN(S(=O)(=O)c3cc(-c4cc(C)no4)ccc3C)CC2)c1	-23%	0	-28%[46.1 µM]	/	/	/
CC(C)n1cnnc1SCC(=O)Nc1cccc(S(=O)(=O)N(C)c2ccccc2)c1	-16%	-38	/	-5%	/	?
Cn1c(CCN2CCCCC2)nc2cc(NC(=O)COc3ccc([N+](=O)[O-])cc3)ccc21	24%	-75*	/	1%	/	-30%
COc1ccc(NC(=O)CCc2c(C)nc3c(-c4ccc(F)cc4)c(C)nn3c2C)c(OC)c1	?	0	27%[46.1 µM]	/	?	/
CCOc1cccc(/C=N/NC(=S)Nc2cc(S(=O)(=O)N3CCOCC3)ccc2N2CCOCC2)c1O	?	-79*	?	20%	?	?
COc1ccc(S(=O)(=O)N2CCCCC2)cc1NC(=O)C1CSC2(C)CCC(=O)N12 (centres undefined)	-16%	/	/	3%	/	-28%
C=CCn1c(NCCc2ccccc2)nc2c1c(=O)n(C)c(=O)n2C	25µM*	-82*	?	0%	?	?
S=C(Nc1ccccc1)Nc1nc2ccccc2n1CCOc1ccc(Cl)cc1	6%	61	-8%	25%	?	10µM*
COC(=O)[C@@H]1CCCN1C(=O)c1c(OC)cc(=O)n2c1CCN(Cc1ccc(C)o1)CC2	0%	/	/	/	/	/
CCOc1ccccc1NC(=O)C(=O)N/N=C/c1cc(Br)ccc1O	-21%	-101*	1.6µM*	7%	2.5µM*	6.3µM*
O=C(CCNC(=O)c1ccc([N+](=O)[O-])cc1)NNC(=O)c1ccncc1	-3%	4	/	6.3µM*	/	15%
